In PubChem BioAssay (NCATS) one finds Potency data, which are given here for ten compounds.

Inconclusive results are not listed. Where a call stands in place of a potency, no number is given. Calls of active or inactive are those of the source. Calls come from the whole dose curve; as a rule, active = well fitted inhibition curve with a large enough effect; inconclusive = small, poorly fitted or top-dose-only effect; inactive = flat fitted curve, though single readings scatter.

For this assay, the target named is Calcium and integrin-binding protein 1 (Homo sapiens) (UniProt Q99828). Briefly: Primary qHTS for Identification of Calcium Integrin Binding Protein 1 (CIB1) Competitor (AID 1508620). Note: top concentration of the series differs between compounds. The note with it: CIB1-GST / FITC-alphaIIb peptide fluorescence polarization; series mostly up to 114 µM. Summed up: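 Fluorescence polarization competition: GST-tagged CIB1 (1 uM final) preincubated with compound 15 min at room temperature, then FITC-labelled alphaIIb peptide (100 nM final) added. After 15 min at room temperature, polarization read at Ex 480/Em 540.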
Sequence of Calcium and integrin-binding protein 1 (Homo sapiens) (Q99828 whole entry, looked up): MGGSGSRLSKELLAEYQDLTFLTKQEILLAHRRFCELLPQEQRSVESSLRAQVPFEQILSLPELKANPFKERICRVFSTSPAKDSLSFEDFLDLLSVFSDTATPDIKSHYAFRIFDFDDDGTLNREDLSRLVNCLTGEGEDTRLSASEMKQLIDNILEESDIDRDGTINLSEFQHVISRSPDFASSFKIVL
Take `CN(C)C(=O)COC(=O)c1cc(-c2ccc(C3CCNCC3)cc2)c2ccc(-c3ccc(C(F)(F)F)cc3)cc2c1`: the Potency result is “inactive”.

Consider `C=C(C(=O)O)[C@@H]1CC=C(CCC(C)=O)[C@@H](C)CC1`, for which the Potency result was “inactive”.

For `COc1ccc(Cl)c(Nc2ncnc3cc(OCC4CCN(C)CC4)c(OC)cc23)c1`, the Potency result was “inactive”.

Consider `CCC(=O)N1CCOc2c(cc(-c3ccc(OC)c(OC)c3)cc2OC[C@H]2CCCN(C)C2)C1`, for which the Potency entry is “inactive”.

Consider `COc1ccc(Sc2ccc(NC(=O)c3ccccc3Cl)cc2C#N)cc1`, for which the Potency result is “inactive”.

As for `C=C1CCN([C@H](C)[C@](O)(Cn2cncn2)c2ccc(F)cc2F)CC1`, the Potency result was “inactive”.

`CCc1ccc(-c2nc(CSCC(=O)NCCc3ccccc3)c(C)o2)cc1`: the Potency result was “inactive”.

In the case of `Cc1[nH]c2ccc(F)cc2c1-c1nc2c3cccnc3c3ncccc3c2[nH]1`, the Potency result was “inactive”.

For the compound `CNCCC(c1cccs1)c1ccc(O)c2ccccc12` (stereo not given), the Potency entry is “inactive”.

As to `O=C(NCC1(c2nc(-c3ccccc3)cs2)CCOCC1)c1cccc(-c2noc(C(F)(F)F)n2)c1`, the Potency entry was “inactive”.
